This is a sample that favours compounds with a hit; in the whole collection about 3.5% have one here.
GPR151 activ = activators of human GPR151, primary screen, cell-based, PathHunter beta-arrestin, luminescence | G-protein coupled receptor 151 (Homo sapiens), Q8TDV0 | PathHunter beta-arrestin GPR151 cells | activation, % at 11.2 µM | 650,000 compounds, 1% hits; in the data active means activation above about 4.9%;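 further: 0% = median of compound wells and 100% = cells with positive control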
FBW7 activator = FBW7 E3 ligase activators, primary screen, biochemical, AlphaScreen, human; normalized activity (activation), % at 26.1 µM; AID 1259310, 2017; F-box/WD repeat-containing protein 7 (Homo sapiens), Q969H0; 650,000 compounds, 0.13% hits; AlphaScreen FBW7–phospho-cyclin E peptide binding, activator screen; in the data active means normalized activity above about 1.9%;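 further: purified mutant Fbw7 with reduced substrate affinity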
TEAD-YAP block = TEAD-YAP interaction inhibition, primary screen, TEAD-YAP interaction inhibitor project, luminescence, HEK-TIYL cells; TEAD-Gal4/YAP UAS-luciferase luminescence; inhibition, % at 9.12 µM; 640,000 compounds, 1.4% hits; in the data active means inhibition above about 32%;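 further: 0% = median of test compound wells and 100% = reference inhibitor wells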
MITF inh = MITF inhibitors, primary screen, biochemical, AlphaScreen, human; Microphthalmia-associated transcription factor (Homo sapiens), O75030; AlphaScreen MITF homodimerization, bead proximity signal; inhibition, % at 2.6 µM; 650,000 compounds, 0.91% hits; in the data active means inhibition above about 50%;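 further: 0% = vehicle wells with protein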
Target sequence (O75030 whole entry, looked up): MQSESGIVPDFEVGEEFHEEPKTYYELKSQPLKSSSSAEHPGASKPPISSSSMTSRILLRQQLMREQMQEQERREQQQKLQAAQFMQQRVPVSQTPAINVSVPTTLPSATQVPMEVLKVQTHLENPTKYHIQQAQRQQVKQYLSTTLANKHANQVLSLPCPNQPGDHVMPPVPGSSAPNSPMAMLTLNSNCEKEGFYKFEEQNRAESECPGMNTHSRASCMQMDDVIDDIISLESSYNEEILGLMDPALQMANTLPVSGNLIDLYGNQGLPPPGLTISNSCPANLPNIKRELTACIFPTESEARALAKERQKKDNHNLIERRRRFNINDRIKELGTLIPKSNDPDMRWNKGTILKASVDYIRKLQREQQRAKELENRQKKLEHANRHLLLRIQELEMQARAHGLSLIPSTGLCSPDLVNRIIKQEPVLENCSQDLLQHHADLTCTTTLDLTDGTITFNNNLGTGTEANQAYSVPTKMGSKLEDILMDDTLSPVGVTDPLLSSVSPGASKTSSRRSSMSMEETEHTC
Starred values were filed as active, the others as inactive.

For CC(=O)Nc1ccc(C(=O)OCC(=O)Nc2cc(C)cc(C)c2)cc1 the results were GPR151 activ 1, FBW7 activator 0, TEAD-YAP block 4 and MITF inh 9.
`O=C(c1csc(-c2cc3ccccc3[nH]2)n1)N1CCc2ccccc21` gave GPR151 activ 0, FBW7 activator 0, TEAD-YAP block 40* and MITF inh 1.
`Nc1ncc([N+](=O)[O-])c(Oc2ccccc2F)n1` gave GPR151 activ 0, FBW7 activator 0, TEAD-YAP block -1 and MITF inh 5.
`N#CC1=C(N)N(c2sc3c(c2C#N)CCCCC3)C2=C(C(=O)CCC2)C1c1ccccc1` (stereo not given) gave GPR151 activ 1, FBW7 activator 0, TEAD-YAP block 14 and MITF inh 0.
`OCC1CCCN1c1nc(NCc2ccccc2)c2ncn(-c3ccsc3)c2n1` (stereo not given) gave GPR151 activ 1, FBW7 activator 0, TEAD-YAP block 0 and MITF inh -1.
For CCN1/C(=C/c2ccc3cc(C)ccc3[n+]2CC)C=Cc2ccccc21 the results were GPR151 activ -1, FBW7 activator -1, TEAD-YAP block 92* and MITF inh 8.
Cc1cnc(Nc2ccccc2)nc1NCc1cccc(C(F)(F)F)c1 was read as GPR151 activ 2, FBW7 activator 0, TEAD-YAP block 50* and MITF inh 6.
For Cc1ccc(N/C(=N/S(=O)(=O)c2cccs2)c2ccccc2)cc1F the results were GPR151 activ 1, FBW7 activator 0, TEAD-YAP block 40* and MITF inh -7.
COc1ccc(S(=O)(=O)Nc2ccc(OC)cc2OC)cc1 was read as GPR151 activ 0, FBW7 activator 0, TEAD-YAP block 61* and MITF inh -1.
Cc1nn(-c2ccc(F)cc2)c2sc(C(=O)NCc3ccc(S(N)(=O)=O)cc3)cc12 was read as GPR151 activ 0, FBW7 activator 0, TEAD-YAP block 40* and MITF inh -1.
COc1ccc(S(=O)(=O)N2CCN(CCCc3ccccc3)CC2)cc1 was read as GPR151 activ -1, FBW7 activator 0, TEAD-YAP block 2 and MITF inh 47.
For COc1ccc(C(=O)Nn2c(SCC(=O)N3CCCC3)nc3ccccc3c2=O)cc1 the results were GPR151 activ 0, FBW7 activator 0, TEAD-YAP block 78* and MITF inh 3.
CCOc1ccc(N(C)S(=O)(=O)c2ccc3[nH]cc(C(=O)N4CCC(C)CC4)c(=O)c3c2)cc1 was read as GPR151 activ 2, FBW7 activator 0, TEAD-YAP block 14 and MITF inh 1.
Screening COc1ccc(C(=O)Nn2c(C3CC3)nc3ccccc3c2=O)c(OC)c1 returned GPR151 activ -1, FBW7 activator 1, TEAD-YAP block 0 and MITF inh 22.
For CCc1ccc(Nc2ncc(C(=O)OC)c3ccccc23)cc1 the results were GPR151 activ 0, FBW7 activator 4.0*, TEAD-YAP block -9 and MITF inh 13.
For Cc1ccc2nc(NC(=S)NC(=O)c3ccco3)sc2c1 the results were GPR151 activ 0, FBW7 activator 0, TEAD-YAP block -71 and MITF inh 4.
For Cc1ccc(/C(O)=C2\C(=O)C(=O)N(c3ccccn3)C2c2ccccc2Cl)cc1 (stereo not given) the results were GPR151 activ 0, FBW7 activator 0, TEAD-YAP block -3 and MITF inh 9.
For N#CC(C#N)=C1C=CC=CN1/C(=C\c1ccccc1)C(=O)c1ccccc1 the results were GPR151 activ 1, FBW7 activator 1, TEAD-YAP block -5 and MITF inh 12.
Screening O=C(Cc1cn(-c2ccc(Nc3cnccn3)nn2)c2ccccc12)NCc1nc2ccccc2[nH]1 returned GPR151 activ 3, FBW7 activator 0, TEAD-YAP block 4 and MITF inh 6.
COc1cccc(-n2cc(-c3cc4ccccc4oc3=O)[nH]c2=S)c1 was read as GPR151 activ -8, FBW7 activator 0, TEAD-YAP block 95* and MITF inh 1.
For CC1=CC2=NC(=O)/C(=C\c3cc(C)n(-c4cc(C)ccc4C)c3C)C(=N)N2O1 the results were GPR151 activ 0, FBW7 activator 1, TEAD-YAP block 61* and MITF inh 8.
`COc1ccc(-c2cc(CC(=O)NCc3ccc(Cl)cc3)no2)cc1OC` gave GPR151 activ 2, FBW7 activator 0, TEAD-YAP block 47* and MITF inh -1.
Cc1cccc(NC(=O)c2cc(Cl)ccc2[N+](=O)[O-])c1 was read as GPR151 activ -1, FBW7 activator 0, TEAD-YAP block 45* and MITF inh 0.
COc1cc(CN2CCOCC2)cc([N+](=O)[O-])c1O was read as GPR151 activ 0, FBW7 activator 0, TEAD-YAP block 5 and MITF inh 18.

Source: PubChem
